Source: PubChem BioAssay (National Center for Advancing Translational Sciences (NCATS))
Methyltransferases: Primary Screen for Target Class Profiling of Small Molecule Inhibitors of Methyltransferases. 25,000 compounds, 3.9% hits. calls only at 40 µM. purified enzyme, MTase-Glo SAH luminescence; stronger effect = lower value; call rule not given here
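Each enzyme was assayed with SAM and its substrate. SAH formation detected by MTase-Glo luminescence; single-point 40 uM screen[…].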
Starred values were filed as active, the others as inactive; i = inactive; + = active, no number; ! = repeats disagree. The full list was thinned out, with hits kept by preference. % is set by controls: 0 for no effect and ±100 for the full control effect.

SMILES	Methyltransferases
CCOC(=O)c1cc2n(n1)CC(C)(C(=O)NCc1ccccc1OC)N(c1ccc(OCC)cc1)C2=O (configuration not stated)	i
Cc1ccc2c(c1)c(-n1cccc1)c1n2CC(C)(C(=O)NCCC(C)C)N(Cc2ccco2)C1=O (configuration not stated)	i
O=C(O)/C=C/c1ccc(O)c(O)c1	i
CC(Cc1ccco1)NC(=O)c1cc2n(n1)CCCN(Cc1ccccc1)C2=O (configuration not stated)	i
CCCN1C(=O)c2c(C(=O)NCCc3ccccc3C)ncn2CC1(C)C(=O)NCCC(C)C (configuration not stated)	i
CCCn1c(=O)c2ccc(C(=O)NC3CCCCC3)cc2n2c(=O)n(CC(=O)NC(C)CC)nc12 (configuration not stated)	i
CCCOc1ccc(CNC(=O)c2ncn3c2C(=O)N(CCC)C(C)(C(=O)NCCC(C)C)C3)cc1 (configuration not stated)	i
CCCN1C(=O)c2cc(-c3ccc(OC)cc3)nn2CC1(C)C(=O)NCc1ccccc1OC (configuration not stated)	i
C=C1CCC2C(C)(C)CCC[C@]2(C)[C@H]1C/C=C(\CO)C(=O)C(=O)O (some centres not stated)	i
COc1cccc(CN2CCCC3(CCN(C(=O)c4cnc(C)cn4)C3)C2)c1 (configuration not stated)	i
N.N.N.N.N.N.N.N.N.N.N.N.N.N.O.O.[Ru+4].[Ru+5].[Ru+5]	+
CCC(C)NC(=O)c1ccc2c(=O)n(C)c3nnc(SCC(=O)Nc4ccc(C)cc4C)n3c2c1 (configuration not stated)	i
CCCCNC(=O)CCc1nnc2n(Cc3ccc(Cl)cc3)c(=O)c3ccccc3n12	i
CC1CCCCC1NC(=O)C1(C)Cn2c(cc3occc32)C(=O)N1CCCc1ccccc1 (configuration not stated)	i
Cc1cc(C)c(S(=O)(=O)n2cc(C)cc2C)c(C)c1	+
COc1cc2c(CCNC(C)=O)c[nH]c2cc1O	+
Cc1cccc(CN2CCCC(C(=O)Nc3cccc(-n4cccn4)c3)C2)n1 (configuration not stated)	i
Cc1ccccc1CSc1nnc2n(CC(C)C)c(=O)c3ccccc3n12	i
O=C([C@@H]1CCCN(c2ccc3[nH]c(C4(n5cc(Cl)cn5)CC4)nc3n2)C1)N1CCCC1	+
CN(C)c1ccc(CNC(=O)CCCn2ccc3cc(S(=O)(=O)N4CCCC4)ccc32)cc1	i
O=c1ccc2ccc(O)c(O)c2o1	i
Cc1ccccc1NC(=O)N1Cc2c(sc3c2CCCC3)-n2cccc2C1c1ccc(F)cc1 (configuration not stated)	i
CC(C)Cn1c(=O)c2ccc(C(=O)NC(C)C)cc2n2c(=O)n(CC(=O)c3ccc(Cl)cc3)nc12	i
CC(C)CCNC(=O)c1cc2n(n1)CC(C)(C(=O)NCc1ccc(F)cc1)N(C)C2=O (configuration not stated)	i
CNCCCN1c2ccccc2CCc2ccccc21	i
SMILES	Methyltransferases
Cc1ccc2c(c1)c(-n1cccc1)c1n2CC(C)(C(=O)NC2CCCC2)N(CCC2=CCCCC2)C1=O (configuration not stated)	i
COc1ccc(CNc2nc3c(S(=O)(=O)c4ccccc4)nnn3c3ccccc23)cc1	i
COc1cc2c(Nc3ccc(Cl)c(Cl)c3F)ncnc2cc1OCC1C[C@@H]2CN(C)C[C@@H]2C1 (some centres not stated)	+
CC(C)C[C@H](C(=O)O)c1cc(-c2ccc(C(F)(F)F)cc2)cc(-c2ccc(C(F)(F)F)cc2)c1	+
CCC(C)NC(=O)c1ccc2c(=O)n(CC(C)C)c3nn(CC(=O)NCc4ccc(C)cc4)c(=O)n3c2c1 (configuration not stated)	i
Cn1c(CNc2ccc(C(=N)N)cc2)nc2cc(C(=O)N(CCC(=O)O)c3ccccn3)ccc21	+
COc1nccc(N2CCC(CC(=O)N3CCN(C(C)=O)CC3)CC2)n1	i
CCCCN1C(=O)c2cc(C(=O)NCCc3ccccc3)nn2CC1(C)C(=O)NC1CCCC1 (configuration not stated)	i
CC(C)NC(=O)c1ccc2c(=O)n(Cc3ccccc3)c3nn(Cc4ccccc4F)c(=O)n3c2c1	i
Cc1ccccc1Cn1nc2n(CC(C)C)c(=O)c3ccc(C(=O)NC(C)C)cc3n2c1=O	i
CC1(C(=O)NC2CCCC2)Cn2c(c(-n3cccc3)c3ccccc32)C(=O)N1Cc1ccco1 (configuration not stated)	i
CC(C)(C)NC(=O)Cn1nc2n(Cc3ccccc3)c(=O)c3ccc(C(=O)NC4CCCC4)cc3n2c1=O	i
